# Experimental data from PubChem BioAssay AID1053143 (Broad Institute, 2014).
# The whole screen tested about 3,400 compounds, of which about 120 (3.5%) were called active. How the calls were made is not given here. The list is a sample of the results. Entries with a potency or affinity are not part of this list.
# Assay: viability loss in HepG2 hepatoma cells – cell-based, ATP luminescence, cherry-pick, activator set 2, cytotoxicity control, dose response (AID 1053143)
# Conditions: CellTiter-Glo ATP luminescence, 72 h; series mostly up to 26 µM; activity change, negative = cytotoxicity: at the top concentration
row,Structure (SMILES),"activity change, negative = cytotoxicity"
1,Cc1nc2ccc(NC(=O)c3ccc(Cl)s3)cc2s1,9.53% (inactive)
2,C=CCOc1ccc2c(OC)c3ccoc3nc2c1OC,-3.4% (inactive)
3,CCCC(=O)N(C)c1nnc(-c2ccc(OC)cc2)s1,-14.6% (inactive)
4,COc1ccc(C)cc1NC(=O)C1CCCN1S(=O)(=O)c1ccccc1F (centres undefined),-12.2% (inactive)
5,Cn1cccc1C(=O)OCC(=O)c1cc2ccccc2o1,15.6% (inactive)
6,COc1cc(Cl)ccc1OCc1cc(C(=O)N2C[C@@H]3CCC[C@H]2C3)no1,5.09% [at 12 µM] (inactive)
7,O=C(/C=C/c1ccco1)Nc1nc(-c2ccccc2)cs1,-19.8% (inactive)
8,Nc1cc(-c2ccc(Cl)cc2)nn1-c1ccccc1,-12.7% (inactive)
9,Cc1occc1C(=O)O/N=C(\N)c1ccc(Cl)cc1,36.1% (inactive)
10,O=C(Nc1nc(=O)c2ccccc2s1)c1ccccc1,-0.099% (inactive)
11,O=C(Nc1nc2ccccc2s1)c1ccc(F)cc1,-23% (inactive)
12,O=C(c1ccccc1)c1cnc(-c2ccc(Cl)cc2)s1,-21.5% (inactive)
13,CCCC(=O)N/C(N)=N/c1nc2ccccc2o1,-11.3% (inactive)
14,Cc1nc(Nc2ccccc2)sc1C(=O)c1ccccc1,5.72% (inactive)
15,Nc1nc(Nc2ccccc2F)sc1C(=O)c1ccccc1,25.7% (inactive)
16,Cc1ccc(Nc2ncccc2C(N)=O)cc1[N+](=O)[O-],-16.8% (inactive)
17,CCOC(=O)c1ccc(N2Cc3ccccc3C2=NC(=O)c2ccncc2)cc1,0.403% (inactive)
18,Cc1ccc(Nc2nc3ccccc3o2)cc1F,-28.7% [at 12 µM] (inactive)
19,O=c1sc2ccccc2n1CCCOc1ccccc1,-13.9% (inactive)
20,Cn1c(-c2ccc([N+](=O)[O-])cc2)nc2ccccc21,-8.29% (inactive)
21,Cc1ccc(OCCn2cnc3ccccc3c2=O)c([N+](=O)[O-])c1,-2.42% (inactive)
22,Fc1cccc(-c2ncc(-c3ccccc3)o2)c1,-8.72% (inactive)

row,Structure (SMILES),"activity change, negative = cytotoxicity"
1,O=C(Nc1nc2ccc([N+](=O)[O-])cc2s1)c1ccco1,-10.7% (inactive)
2,O=C(Nc1nc2c(ccc3ccccc32)s1)c1ccco1,-31.8% (inactive)
3,CCOC(=O)c1ccc2nc(NC(C)=O)sc2c1,8.97% (inactive)
4,O=C(Nc1cc(-c2ccccc2)cs1)c1ccco1,-12.4% (inactive)
5,Cc1cc2sc(NC(=O)c3ccco3)nc2cc1Cl,-2.65% (inactive)
6,Cc1cc(NC(=O)c2ccccc2)sc1C,-41.8% (inactive)
7,CCOc1ccc(NC(=O)Cc2ccccc2)cc1,-19.9% (inactive)
8,COC(=O)c1sc2nc3c(cc2c1N)CCCC3,-2.91% (inactive)
9,CC(C)c1ccc(NC(=O)c2cccc(Br)c2)cc1,17.8% (inactive)
10,COc1cc(/C=N/NC(=O)CNC(=O)c2ccccc2)ccc1OC(=O)c1cccs1,-19.2% (inactive)
11,O=C(Nc1nc2ccc(Cl)cc2s1)C1CC1,-16% (inactive)
12,CCC1CCCCN1S(=O)(=O)c1ccc(NC(=O)C2CC(=O)N(C(C)(C)C)C2)cc1 (centres undefined),-2.85% (inactive)
13,O=c1[nH]c2ccccc2nc1CCc1ccccc1,-9.94% (inactive)
14,Cc1cc(N2CCCCC2)nc2ccc(NC(=O)CCC(=O)NCCC(C)C)cc12,-18.6% (inactive)
15,COc1cc(OC)cc(C(=O)NCC(=O)Nc2ccc(C)c(Cl)c2)c1,0.049% (inactive)
16,CCn1ccc(C(=O)Nc2ccc(Cl)cn2)n1,-0.072% (inactive)
17,O=C1c2ccccc2-c2nc3ccccc3cc21,-16.9% (inactive)
18,c1ccc2c(c1)Cc1cc3ccccc3nc1-2,-11.6% (inactive)
19,CC(C)Sc1ccc(C(=O)Nc2ccc(F)cc2F)cn1,-2.75% (inactive)
20,CCC(C)Sc1ccc(-c2nc3ccc(Cl)cn3c2NCc2ccccc2)cc1 (centres undefined),-18.8% (inactive)
21,CN(Cc1ccsc1)C(=O)CCc1nnc(CCCc2ccccc2)o1,-9.96% (inactive)
22,O=C(Nc1ccccn1)C(=O)Nc1ccccn1,-5.28% (inactive)

row,Structure (SMILES),"activity change, negative = cytotoxicity"
1,Cc1n[nH]c(=O)nc1N/N=C/c1ccco1,13.9% (inactive)
2,Cc1nc(-c2ccc(NC(=O)c3ccccc3Br)cc2)cs1,-4.14% (inactive)
3,Cc1nc(-c2ccc(NC(=O)CC(C)C)cc2)cs1,-11.5% (inactive)
4,O=C(Nc1ccccc1N1CCN(c2ccccc2)CC1)c1ccccc1,-2.97% (inactive)
5,O=C(NC(=O)c1ccccc1)Nc1ccccc1O,-14.8% (inactive)
6,CCCNC(=O)Nc1cccc(C(=O)OC)c1,-14.5% (inactive)
7,Nc1ccc2nc(-c3ccccc3)cnc2c1,-14.5% (inactive)
8,c1ccc(-c2cnnc(-c3ccccn3)n2)cc1,-3.23% (inactive)
9,O=C(Nc1nccs1)c1cc2c(s1)-c1ccccc1OC2,-3.47% (inactive)
10,Cc1cc(O)c(NC(=O)c2cccc([N+](=O)[O-])c2)cc1C,1.55% (inactive)
11,COc1ccc(CCN2C(=NC(C)=O)SC3CS(=O)(=O)CC32)cc1OC (centres undefined),1.28% (inactive)
12,COc1cccc(N/N=C/c2cccc(Br)c2O)c1,-1.94% (inactive)
13,Clc1ccccc1C=NNc1ccccn1,-19.2% (inactive)
14,CCCCSc1nnc(-c2ccc(C)cc2)n1C,-6.32% (inactive)
15,Cc1ccc(/C=C/c2nc3ccccc3[nH]2)o1,-25.4% (inactive)
16,Clc1ccc(Cn2c(/C=C/c3ccco3)nc3ccccc32)cc1,-7.76% (inactive)
17,COc1ccccc1C(=O)Nc1ccc2c(C)cc(=O)oc2c1,7.5% (inactive)
18,c1ccc2[nH]c(SCC3CCCCO3)nc2c1 (centres undefined),9.84% (inactive)
19,Cc1cc2ncc(-c3ccccc3)nc2cc1C,-23.2% (inactive)
20,Oc1ccc(-c2cnc3ccccc3n2)cc1,-12% (inactive)
